Only a selection was taken, and hits are over-represented in it overall.
Methyltransferases = Primary Screen for Target Class Profiling of Small Molecule Inhibitors of Methyltransferases; purified enzyme, MTase-Glo SAH luminescence; active compounds read low; calls only at 40 µM; actives 3.9% (n = 25,000); call rule not given here
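Each enzyme was reacted with SAM and its substrate, with compounds tested once at 40 uM; SAH formed was read by MTase-Glo luminescence.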
* = called active by the depositor; i = inactive; + = active, no number. % is scaled to controls: 0 for no effect and ±100 for the full control effect.

SMILES | Methyltransferases
CCCCOC(=O)COc1ccc2c(-c3ccccc3)cc(=O)oc2c1 | i
CC(C)Cc1nnc(NC(=O)C[C@H]2NC(=O)c3ccccc3NC2=O)s1 | i
CCc1cc(=O)n(CC(=O)Nc2ccccc2OC)c(N2CCOCC2)n1 | i
Cc1ccc(CN2C(=O)c3ccc(-c4ccccc4)n3CC2(C)C(=O)NC2CCCCC2)cc1 (stereo not drawn) | i
CCCOc1ccc(CN2C(=O)c3cc4oc(C)cc4n3CC2(C)C(=O)NC2CCCCC2)cc1 (stereo not drawn) | i
CC1=CC(=O)C2C(C)(C)CCCC2(C)C12CCC1(COC(=O)C1)O2 (stereo not drawn) | +
CCC(C)NC(=O)c1ccc2c(=O)n(CC(C)C)c3nn(Cc4ccc(Cl)cc4)c(=O)n3c2c1 (stereo not drawn) | i
CN1C(=O)c2cc(C(=O)NCCN3CCOCC3)nn2CC1(C)C(=O)NCc1ccccc1 (stereo not drawn) | i
Cc1ccc(CNC(=O)CNC(=O)C2(C)Cn3c(cc4ccccc43)C(=O)N2C)cc1 (stereo not drawn) | i
OCCCNc1cc(-c2ccnc(Nc3cccc(Cl)c3)n2)ccn1 | +
CC(C)N1CCN(C(=O)C2N(C(C)C)C(=O)C23CCCC3)CC1 (stereo not drawn) | i
O=C(CCc1nnn2c1CN(C(=O)COc1ccc(F)cc1)CC2)NCc1ccccc1 | i
CN1CCN(C(=O)c2cc3n(n2)CC(C)(C(=O)NC2CCCCCC2)N(C)C3=O)CC1 (stereo not drawn) | i
CCNc1ncnc2sc3c(c12)CCN(C(=O)COC)C3 | i
C=C1C(=O)OC2C3=C(C)C(=O)CC3C(C)CC(O)C12 (stereo not drawn) | i
CN(C)C(=O)Nc1cccc(-c2ccc(N(C)C)cc2)c1 | i
Cc1ccc(N2C(=O)c3cc4occc4n3CC2(C)C(=O)NC2CCCCCC2)cc1 (stereo not drawn) | i
COc1cccc(CN2CC(Oc3ccccc3C(=O)NC3CC3)C2)c1 | i
COCCc1noc(-c2ccccc2OC2CN(C(=O)Cc3c[nH]c4ccccc34)C2)n1 | i
Oc1ccc(C2CNCc3sccc32)cc1O (stereo not drawn) | +
O=C(NCCc1nc2cccnc2n1-c1ccccc1)c1cccnc1 | i
CCOc1ccccc1NC(=O)c1ncn2c1C(=O)N(C1CC1)C(C)(C(=O)NC1CCCC1)C2 (stereo not drawn) | i
Cc1cccn2c(CC(=O)N3CCn4nc(CO)cc4C3)cnc12 | i
COCCn1c(C(=O)OC)c(NC(=O)CC(C)C)c2cc(NC(C)CCn3cccn3)cnc21 (stereo not drawn) | i
O=C(c1cccn2cncc12)N1CCOCC1 | i
SMILES | Methyltransferases
C=CC(=O)Nc1ccc(CN2C(=O)N(c3cc(OC)cc(OC)c3)Cc3cnc(Nc4ccc(N5CCN(C)CC5)cc4)nc32)cc1 | +
CC1=C(CCC(C)O[C@@H]2O[C@H](CO)[C@@H](O)[C@H](O)[C@H]2O)C(C)(C)CCC1=O (stereo partly drawn) | +
COC1CC(=O)CCC(C)OC(=O)CC1O (stereo not drawn) | i
O=C(c1cccs1)N1CCCN(c2cc(-c3ccc(F)cc3)[nH]n2)CC1 | i
CCc1nc(C(N)=O)c(Nc2ccc(N3CCC(N4CCN(C)CC4)CC3)c(OC)c2)nc1NC1CCOCC1 | +
COc1ccc2c(c1)c(NC(C)=O)c1n2CC(C)(C(=O)NC2CCCC2)N(Cc2cccnc2)C1=O (stereo not drawn) | i
COc1cccc(CN2C(=O)c3cc4occc4n3CC2(C)C(=O)NC2CCCC(C)C2C)c1OC (stereo not drawn) | i
Fc1cc(F)cc(Cc2nc3nccc(-c4cccnc4)n3n2)c1 | i
CC(C)C[C@H](CO)Nc1nc(S[C@@H](C)c2ccccc2)nc2nc(N)sc12 | +
CC1=CC(=O)CC(C)(C)[C@H]1/C=C/C(CO)O[C@@H]1O[C@H](CO)[C@@H](O)[C@H](O)[C@H]1O (stereo partly drawn) | i
COc1ccc(C(=O)N(CCC(C)C)Cc2nc(C)c(C)n2Cc2ccccc2C)c(OC)c1 | +
COC(=O)c1ncn2c1C(=O)N(Cc1ccccc1Br)C(C)(C(=O)NC1CCCC1)C2 (stereo not drawn) | i
C=C(C)C1CCC2(C(=O)O[C@@H]3O[C@H](CO[C@@H]4O[C@H](CO)[C@@H](O)[C@H](O)[C@H]4O)[C@@H](O)[C@H](O[C@@H]4O[C@@H](C)[C@H](O)[C@@H](O)[C@H]4O)[C@H]3O)CCC3(C(=O)O)C(CCC4C5(C)CCC(O)C(C)(C)C5CCC43C)C12 (stereo partly drawn) | i
CN(C(=O)c1cccc2ccccc12)C1CCCN(C2Cc3ccccc3C2)C1 (stereo not drawn) | i

Screening results deposited in PubChem BioAssay by National Center for Advancing Translational Sciences (NCATS).
